Among the data in the supplement of paper PMC6555819 are PBM binding z-score values, retold here.

What all share (assay): PBM binding z-score (relative to random genomic background probes); higher = stronger binding; sequences stand for … in GC…GCGATTGACAGCGTAGAATGAAGG
The test system of test [1] is RARb homodimer (NR concentration 270 nM). In a few lines: (§1)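 Antibodies against each partner of ligand-free nuclear receptor dimers (one per run) detected binding on custom Agilent 4×180K protein-binding microarrays after 1 h incubation. The double-stranded probes had 34-nt variable regions carrying direct-repeat seeds, single-nucleotide variants, half-site ablations and random human genomic background sequences. Binding z-scores, from regression-normalized fluorescence, use the random background probes as reference.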

For test [2], the system named is RARg:RXRa (NR concentration 270 nM, RXRa partner concentration 90 nM). In a few lines:
as §1

Test [3] concerns RARg homodimer (NR concentration 270 nM). The procedure, abridged: as §1
Test [4] concerns RXRa DBDmut IVT, anti-RXR (DBD mutation: RXRa K156A/R161A, NR concentration 90 nM). The procedure, abridged: as §1
Test [5] deals with RXRa homodimer (NR concentration 180 nM). In a few lines:
as §1

Test [6] deals with THRa:RXRa (NR concentration 90 nM, RXRa partner concentration 90 nM). In a few lines:
as §1

Test [7] relates to THRa homodimer (NR concentration 90 nM). The procedure, abridged: as §1
The subject of test [8] is VDR homodimer (NR concentration 270 nM). In a few lines: as §1

On to AGTCAAAGTTCATTAGGTAACGTAAGATTCAGCT, for which the PBM binding z-score came to 3.87 in test [1]; 5.26 in test [2]; 5.92 in test [3]; 4.97 in test [4]; 4.52 in test [5]; 2.59 in test [6]. Moreover, the PBM binding z-score in test [7] is 0.801; in test [8], 5.43.

As for GCATATAGGTAATACATGGTGAAAGTCCGATTGT, the PBM binding z-score in test [1] is -0.181; in test [2], 0.00391; in test [3] it was 0.437; in test [4], 0.319; in test [5], 0.441; in test [6] it was 0.327. Moreover, the values for the PBM binding z-score in test [7] and in test [8] were -0.218 and 0.32, respectively.

Regarding CCTAATAGTTGACCATAAGGGCAACCGAAGCTCG, the PBM binding z-score in test [1] turned out to be 2.04; in test [2] it was 1.61; in test [3] it was 1.18; in test [4], 0.375; in test [5] it was 0.786; in test [6], 2.02. For the same sequence, the results for the PBM binding z-score in test [7] and in test [8] were 0.988 and 0.915, respectively.

On to CCTTACGGGTCACTCCAGGTTAGAGCATCGGAGT, for which the PBM binding z-score in test [1] was 3.08; in test [2] it was 4.43; in test [3] it was 4.37; in test [4], 1.55; in test [5], 4.07; in test [6] it was 4.81. The PBM binding z-score amounted to 0.277 in test [7] and 1.18 in test [8].

Regarding TTACCAAGGTGTGCTGAGGTCGTTGATCCAACTC, the PBM binding z-score in test [1] was 1.18; in test [2] it was 0.184; in test [3], -0.154; in test [4] it was 0.555; in test [5], 0.725; in test [6] it was 3.24. The PBM binding z-score in test [7] was determined as 1.77; in test [8] it was 2.39.

Regarding CTCGAAAGGTCCTGCTCAGGTGAGTATACCAAAC, the PBM binding z-score is 0.614 in test [1]; 0.95 in test [2]; 0.414 in test [3]; -0.0806 in test [4]; 0.666 in test [5]; 2.11 in test [6]. The PBM binding z-score in test [7] is 0.634; in test [8], -0.488.

For CCTACTGGGCCAAAAAGGTCATTTATGCCGATAA, the PBM binding z-score in test [1] came out at 4.03; in test [2] it was 4.11; in test [3] it was 3.43; in test [4], 0.766; in test [5], 4.35; in test [6], 2.85. The values for the PBM binding z-score in test [7] and in test [8] were 0.395 and 2.46, respectively.

ATATGTAGGTTACATCCGGGTCATTTAGGCTATG: the PBM binding z-score in test [1] was found to be 2.76; in test [2], 3.59; in test [3], 1.81; in test [4], 1.21; in test [5] it was 3; in test [6], 3.7. Also, the PBM binding z-score stood at 2.55 in test [7] and 2.98 in test [8].

For the sequence ATCGAAAGGTCGAAGGTGAGTATTCCCACCCGAA, the PBM binding z-score in test [1] came to 2.4; in test [2], 4.36; in test [3], 3.76; in test [4], 1.17; in test [5], 5.41; in test [6], 2.13. Moreover, the PBM binding z-score was 0.00651 in test [7] and 0.282 in test [8].

On to TCATATAGGTAAAGAGGTGAAAGTCCGTAAGTTA, for which the PBM binding z-score in test [1] stood at 1.56; in test [2] it was 1.37; in test [3], 0.762; in test [4], 1.73; in test [5], 2.04; in test [6], 1.8. In addition, the PBM binding z-score in test [7] is 0.621; in test [8], 0.613.

In the case of AATACAGGGACACTAGGCCAGAGTAGGTACGAAT, the PBM binding z-score is 0.487 in test [1]; 0.347 in test [2]; 0.984 in test [3]; 0.0578 in test [4]; -0.151 in test [5]; 0.812 in test [6]. In addition, the PBM binding z-score was 0.241 in test [7] and 0.347 in test [8].

AGTCAAAGTTCATATAGGTAACGTAAGATATGCT: the PBM binding z-score in test [1] was determined as 3.55; in test [2], 5.1; in test [3] it was 5.32; in test [4], 4.83; in test [5], 4.41; in test [6] it was 2.28. Further, the results for the PBM binding z-score in test [7] and in test [8] were -0.342 and 5.14, respectively.

For the sequence CGAACTAGGTCATTGACAGGACAGTGATTAGTAA, the PBM binding z-score in test [1] was determined as 2.83; in test [2], 4.5; in test [3], 4.52; in test [4], 2.49; in test [5], 2.47; in test [6], 2.9. The PBM binding z-score came out at 1.05 in test [7] and 1.52 in test [8].

Regarding CCTAACGGGTCACGAGGTTATAGCACGACGAGCG, the PBM binding z-score in test [1] came to 3.65; in test [2], 5.84; in test [3], 4.93; in test [4], 1.5; in test [5], 6.09; in test [6] it was 3.44. Also, the PBM binding z-score in test [7] is 0.791; in test [8], 1.91.

Take GCAGACAGGTGAAACGCAGGTATCTCAGGGTGGC: the PBM binding z-score in test [1] was 0.0151; in test [2], 0.137; in test [3] it was 0.315; in test [4], -0.484; in test [5] it was 0.588; in test [6], 0.272. The PBM binding z-score in test [7] was -0.471; in test [8] it was -0.528.

For TCAGAGAGGTGAAGGTAACTCAGGTACGCAGTCG, the PBM binding z-score in test [1] stood at 1.34; in test [2] it was 1.54; in test [3] it was 1.36; in test [4], 1.31; in test [5], 1.85; in test [6], 2.04. Further, the results for the PBM binding z-score in test [7] and in test [8] were 0.401 and 0.316, respectively.

Consider ATCGAAAGATCGAAGGTGAGTATACCCACCCGAA, for which the PBM binding z-score was -0.186 in test [1]; 0.34 in test [2]; 0.489 in test [3]; -0.722 in test [4]; 0.765 in test [5]; 0.17 in test [6]. In addition, the PBM binding z-score in test [7] was -0.601; in test [8] it was -0.259.
